Laboratory results reported in PubChem BioAssay AID1159580 (chemical genetic matrix, 2015).
Values joined by “and” are separate entries in the source; they are usually repeats but may differ in a detail not shown here. Equal entries are not always repeated. Out of some 5,500 compounds screened, about 2,000 (36%) were called active. Roughly 18% stayed inconclusive and do not appear here. Rule as the data show it: active = normalized growth mostly below about 0.91 (no sharp cut-off); inconclusive = no clear call, values can overlap the other calls; inactive = mostly above about 0.92. Some of the results follow.

Test: chemical genetic growth profiling, strain panel (AID 1159580);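 also: tested at 20 µM; growth read once vehicle control cultures reached saturation at 30 °C; 1 = growth at the plate median or of vehicle wells; lower values mean less growth of the strain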
Details: S. cerevisiae deletion strains, growth OD

Measured: normalized growth

O=C1OCCN1/N=C\c1ccc([N+](=O)[O-])o1
active: locus YAL026C, strain drs2, stronger effect = lower value 0.889 | locus YDR162C, strain NBP2, stronger effect = lower value 0.771 | locus YDR392W, strain spt3, stronger effect = lower value 0.72 | locus YDR502C, strain sam2, stronger effect = lower value 0.92 | locus YER155C, strain BEM2 (second series), stronger effect = lower value 0.788 | locus YGL086W, strain mad1, stronger effect = lower value 0.923 | locus YJR043C, strain POL32, stronger effect = lower value 0.762
inactive: locus YAL013W, strain DEP1, stronger effect = lower value 0.986 | locus YAL021C, strain ccr4, stronger effect = lower value 0.961 | locus YAL030W, strain snc1, stronger effect = lower value 0.999 | locus YBL061C, strain skt5, stronger effect = lower value 1 | locus YBR009C, strain hhf1, stronger effect = lower value 0.97 | locus YBR021W, strain FUR4, stronger effect = lower value 1.03 | locus YBR023C, strain chs3, stronger effect = lower value 1 | locus YBR171W, strain sec66, stronger effect = lower value 0.987 | locus YBR229C, strain ROT2, stronger effect = lower value 0.999 | locus YBR231C, strain swc5, stronger effect = lower value 0.929 | locus YBR279W, strain paf1, stronger effect = lower value 0.986 | locus YCL011C, strain gbp2, stronger effect = lower value 0.991 | locus YCL016C, strain dcc1, stronger effect = lower value 0.935 | locus YCL029C, strain bik1, stronger effect = lower value 0.97 | locus YCL061C, strain MRC1, stronger effect = lower value 0.987 | locus YCL069W, strain vba3, stronger effect = lower value 0.993 | locus YCR088W, strain abp1, stronger effect = lower value 0.976 | locus YDL005C, strain med2, stronger effect = lower value 0.998 | locus YDL035C, strain GPR1, stronger effect = lower value 0.913 | locus YDL040C, strain nat1, stronger effect = lower value 1 | locus YDL074C, strain BRE1, stronger effect = lower value 0.885 | locus YDL101C, strain DUN1, stronger effect = lower value 0.95 | locus YDL185W, strain tfp1, stronger effect = lower value 0.993 | locus YDL192W, strain arf1, stronger effect = lower value 0.99 | locus YDR001C, strain nth1, stronger effect = lower value 1 | locus YDR069C, strain doa4, stronger effect = lower value 0.928 | locus YDR101C, strain arx1, stronger effect = lower value 0.92 | locus YDR137W, strain rgp1, stronger effect = lower value 0.901 | locus YDR150W, strain NUM1, stronger effect = lower value 1.01 | locus YDR159W, strain sac3, stronger effect = lower value 1.01 | locus YDR195W, strain ref2 1.14 | locus YDR297W, strain sur2, stronger effect = lower value 0.992 | locus YDR318W, strain mcm21, stronger effect = lower value 0.919 | locus YDR334W, strain swr1, stronger effect = lower value 1.01 | locus YDR335W, strain msn5, stronger effect = lower value 0.975 | locus YDR388W, stronger effect = lower value 0.982 | locus YEL003W, strain gim4, stronger effect = lower value 0.916 | locus YEL037C, strain rad23, stronger effect = lower value 0.986 | locus YEL061C, strain CIN8 (second series), stronger effect = lower value 1 | locus YEL061C, strain CIN8, stronger effect = lower value 0.999 | locus YER015W, strain faa2, stronger effect = lower value 0.986 | locus YER016W, strain bim1, stronger effect = lower value 0.932 | locus YER110C, stronger effect = lower value 0.979 | locus YER111C, strain swi4, stronger effect = lower value 1.01 | locus YER155C, strain BEM2, stronger effect = lower value 0.996 | locus YER167W, strain BCK2, stronger effect = lower value 0.978 | locus YFR010W, strain ubp6, stronger effect = lower value 0.919 | locus YGL078C, strain dbp3, stronger effect = lower value 0.955 | locus YGL167C, strain pmr1, stronger effect = lower value 1 | locus YGL173C, strain kem1, stronger effect = lower value 0.982 | locus YGL227W, strain vid30, stronger effect = lower value 1 | locus YGL240W, strain doc1, stronger effect = lower value 0.935 | locus YGL248W, strain PDE1, stronger effect = lower value 0.944 | locus YGL253W, strain hxk2, stronger effect = lower value 0.934 | locus YGR135W, strain pre9, stronger effect = lower value 0.936 | locus YGR252W, strain gcn5, stronger effect = lower value 0.808 | locus YHR013C, strain ard1, stronger effect = lower value 1.01 | locus YHR027C, strain rpn1, stronger effect = lower value 0.967 | locus YHR030C, strain SLT2, stronger effect = lower value 1 and 0.876 | locus YHR079C, strain IRE1 (second series), stronger effect = lower value 0.937 | locus YHR079C, strain IRE1, stronger effect = lower value 0.88 | locus YHR094C, strain hxt1, stronger effect = lower value 0.999 | locus YHR129C, strain ARP1, stronger effect = lower value 0.992 | locus YHR142W, strain chs7, stronger effect = lower value 0.967 | locus YHR200W, strain rpn10, stronger effect = lower value 0.995 | locus YIL066C, strain RNR3, stronger effect = lower value 0.997 | locus YIL073C, strain SPO22, stronger effect = lower value 0.761 | locus YIL125W, strain kgd1, stronger effect = lower value 0.974 | locus YIR030C, strain dcg1, stronger effect = lower value 0.967 | locus YJL092W, strain hpr5, stronger effect = lower value 0.937 | locus YJL095W, strain BCK1 (second series), stronger effect = lower value 1.02 | locus YJL115W, strain asf1, stronger effect = lower value 0.982 | locus YJL129C, strain trk1, stronger effect = lower value 1.09 | locus YJL134W, strain LCB3, stronger effect = lower value 0.998 | locus YJL154C, strain vps35, stronger effect = lower value 0.993 | locus YJL164C, strain tpk1, stronger effect = lower value 0.962 | locus YJL166W, strain qcr8, stronger effect = lower value 0.985 | locus YJL168C, strain set2, stronger effect = lower value 0.999 | locus YJL187C, strain SWE1 (second series), stronger effect = lower value 0.971 | locus YJL187C, strain SWE1, stronger effect = lower value 1 | locus YJR066W, strain TOR1, stronger effect = lower value 0.826
0.883 (inactive) and 0.85 (active): locus YJL095W, strain BCK1, stronger effect = lower value
